From PubChem BioAssay (NCATS) come the findings set out here.

Each structure is given as a SMILES string. Inconclusive results are not listed. Where a call stands in place of a potency, no number is given. Calls of active or inactive are those of the source. Calls come from the whole dose curve; as a rule, active = well fitted inhibition curve with a large enough effect; inconclusive = small, poorly fitted or top-dose-only effect; inactive = flat fitted curve, though single readings scatter.
Potency is the fitted concentration of half-maximal effect.

The experiment can be described thus: BET inhibitor-based combinations targeting novel dependencies in MECOM-rearranged (r) AML: AML-194 cell line (AID 2202237; note: nearly all actives have a fitted effect of over 40% in size). Particulars: AML-194 (MECOM-r AML) viability, CellTiter-Glo, 48 h; series mostly up to 46 µM. The method in brief: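 Luminescent ATP readout (CellTiter-Glo) after 48 hr drug exposure gives viability. Curves span 11 concentrations and are normalized to DMSO and empty wells. Activity is reported as area under the curve and its Z-transform within each cell line.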
Background: ATP-based viability assays read luminescence as a measure of living cells.
With `CN1C(=O)[C@@H](NC(=O)[C@H](CCC(F)(F)F)[C@H](CCC(F)(F)F)C(N)=O)N=C(c2ccccc2)c2ccccc21`, the Potency entry was “inactive”.
Under `C[C@@H]1CC[C@@]2(OC1)O[C@H]1C[C@H]3[C@@H]4CC=C5C[C@@H](O[C@@H]6O[C@H](CO)[C@@H](O[C@@H]7O[C@@H](C)[C@H](O)[C@@H](O)[C@H]7O)[C@H](O)[C@H]6O[C@@H]6O[C@@H](C)[C@H](O)[C@@H](O)[C@H]6O)CC[C@]5(C)[C@H]4CC[C@]3(C)[C@H]1[C@@H]2C` stands 8.33 µM (active); under `C#CCN(C)[C@H](C)Cc1ccccc1`, “inactive”.
